High-throughput results: PubChem, Buhrlage Lab, Dana-Farber Cancer Institute and Novartis Institutes for BioMedical Research (Cambridge, Mass)
In the library only some 4.6% were active in any assay of this set; here they are far more common.
USP8 block = inhibitors of human USP8 deubiquitinase; hit rate 4.2% among 47,000; AID 1645853; inhibition, % at 20 µM; purified USP8, Ub-rhodamine cleavage fluorescence, 30 min; P40818
USP7 inh = inhibitors of human USP7 deubiquitinase. AID 1645854. inhibition, % at 20 µM. Q93009. hit rate 0.3% among 47,000. purified USP7, Ub-rhodamine cleavage fluorescence
UCHL1 inh = blocks human UCHL1 ubiquitin-rhodamine cleavage; P09936; purified UCHL1, Ub-rhodamine cleavage fluorescence; inhibition, % at 20 µM; hit rate 0.2% among 47,000; AID 1645859
USP10 inh = blocks human USP10 ubiquitin-rhodamine cleavage; Q14694; purified USP10, Ub-rhodamine fluorescence, 60 min; inhibition, % at 20 µM; hit rate 1.1% among 47,000
Target sequence (Q14694 whole entry, looked up): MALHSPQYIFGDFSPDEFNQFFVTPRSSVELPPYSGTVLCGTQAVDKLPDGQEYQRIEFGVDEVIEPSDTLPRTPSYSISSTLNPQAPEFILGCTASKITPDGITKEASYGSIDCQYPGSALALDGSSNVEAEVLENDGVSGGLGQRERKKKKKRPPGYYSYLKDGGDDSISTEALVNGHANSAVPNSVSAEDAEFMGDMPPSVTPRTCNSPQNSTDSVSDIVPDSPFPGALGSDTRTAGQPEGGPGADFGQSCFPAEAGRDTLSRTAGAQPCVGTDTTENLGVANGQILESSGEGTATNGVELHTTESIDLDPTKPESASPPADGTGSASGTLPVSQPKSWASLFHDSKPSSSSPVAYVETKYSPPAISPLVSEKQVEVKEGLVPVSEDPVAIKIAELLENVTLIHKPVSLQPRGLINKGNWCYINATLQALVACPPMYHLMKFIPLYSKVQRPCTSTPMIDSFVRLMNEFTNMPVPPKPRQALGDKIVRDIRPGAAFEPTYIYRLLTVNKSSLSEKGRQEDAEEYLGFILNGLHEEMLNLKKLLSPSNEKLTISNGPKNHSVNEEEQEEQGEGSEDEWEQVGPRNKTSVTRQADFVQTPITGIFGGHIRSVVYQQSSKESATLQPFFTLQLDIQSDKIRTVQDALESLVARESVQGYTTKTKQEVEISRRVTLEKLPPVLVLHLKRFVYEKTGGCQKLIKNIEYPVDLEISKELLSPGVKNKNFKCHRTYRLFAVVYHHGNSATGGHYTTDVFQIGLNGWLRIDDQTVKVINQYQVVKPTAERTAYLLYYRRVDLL
The depositor's hits bear a star. Rule as the data show it: active = inhibition above about 30%; inactive = the rest.

Screening COc1ccc(/C=C/C(=O)Nc2ccc(Cl)c(-c3nc4ncccc4o3)c2)cc1 returned USP8 block 58*, USP7 inh 12, UCHL1 inh 2 and USP10 inh 24.
`COc1ccc(NC(=O)Nc2cccc(-c3nnc(-c4ccccc4)o3)c2)cc1OC` gave USP8 block 14, USP7 inh 16, UCHL1 inh 7 and USP10 inh 5.
For Cc1ccc(-c2c(NC(=O)c3cccs3)n(C)c3ccccc3c2=O)cc1 the results were USP8 block 32*, USP7 inh 9, UCHL1 inh 6 and USP10 inh 16.
For Cc1ccc(-c2n[nH]c3c2CN(C(=O)c2cccnc2)CC3)cc1 the results were USP8 block 1, USP7 inh -1, UCHL1 inh 0 and USP10 inh 2.
Cn1cncc1C(=O)N[C@@H]1C[C@@H](Oc2cccc(F)c2)[C@H](O)[C@H]1N1CCCC1 was read as USP8 block -3, USP7 inh 1, UCHL1 inh 0 and USP10 inh 0.
`O=C(Nc1ccccc1-c1nc2ccccc2[nH]1)c1sc2ccccc2c1Cl` gave USP8 block 59*, USP7 inh 32*, UCHL1 inh 3 and USP10 inh 33*.
`O=C1Nc2cc(C(=O)N3CCCC3)ccc2NC1CS(=O)(=O)Cc1ccc(F)cc1Cl` (configuration not stated) gave USP8 block 35*, USP7 inh -16, UCHL1 inh -4 and USP10 inh -4.
Screening O=C(COc1ccccc1-c1nnc(-c2ccccc2)o1)NCc1ccc(F)cc1 returned USP8 block 56*, USP7 inh 4, UCHL1 inh 3 and USP10 inh 3.
O=C(Nc1noc(-c2ccccc2)n1)c1ccc(Br)cc1 was read as USP8 block 38*, USP7 inh 8, UCHL1 inh 0 and USP10 inh 18.
`CC(Oc1ccc(F)cc1)C(=O)Nc1ccc2nsnc2c1` (configuration not stated) gave USP8 block 83*, USP7 inh -7, UCHL1 inh 3 and USP10 inh 3.
Screening CCc1ccc(N2CC(c3nnc(NC(=O)Cc4ccc(C)cc4)s3)CC2=O)cc1 (configuration not stated) returned USP8 block -70, USP7 inh 11, UCHL1 inh 0 and USP10 inh 11.
`O=C1CC(c2ccc(Cl)cc2)c2c(nc(-c3ccccc3)[nH]c2=O)N1` (configuration not stated) gave USP8 block 61*, USP7 inh 16, UCHL1 inh 1 and USP10 inh 12.
Screening Cc1cc(C)cc(NC(=O)CCS(=O)(=O)c2cc3c(cc2C)NC(=O)CO3)c1 returned USP8 block 0, USP7 inh 3, UCHL1 inh -5 and USP10 inh 8.
Cc1ccc(C2=Nc3ccccc3N(CC(=O)Nc3cccc(C)c3C)C(=O)C2)cc1C was read as USP8 block 43*, USP7 inh 12, UCHL1 inh 2 and USP10 inh 12.
O=C(Cn1cc(S(=O)(=O)Cc2ccc(F)cc2)c2ccccc21)N1CCCCCC1 was read as USP8 block -2, USP7 inh -81, UCHL1 inh 0 and USP10 inh 0.
O=C(Nc1ccc(NC(=O)c2ccccc2O)cc1)Nc1ccc(OCc2ccccc2)cc1 was read as USP8 block 91*, USP7 inh 30, UCHL1 inh 4 and USP10 inh 61*.
For O=S1(=O)CCN(Cc2cccnc2)c2c(F)nc(N3CCOCC3)c(F)c21 the results were USP8 block 91*, USP7 inh -1, UCHL1 inh 5 and USP10 inh 2.
For CC(c1ccccc1)N1CC(O)=C(c2nc3ccccc3s2)C1=N (configuration not stated) the results were USP8 block 90*, USP7 inh 30*, UCHL1 inh 0 and USP10 inh 45*.
For CC(C)=CCc1c2c(c3occ(-c4ccc(O)c(O)c4)c(=O)c3c1O)C=CC(C)(C)O2 the results were USP8 block 26, USP7 inh -12, UCHL1 inh 15 and USP10 inh 63*.
`O=C(O)C1CCCCN1Cc1c(-c2ccc3c(c2)OCO3)nc2ncccn12` (configuration not stated) gave USP8 block 0, USP7 inh 0, UCHL1 inh -1 and USP10 inh 1.
For COC(=O)c1ccc(CNC(=O)c2ccc(Oc3ccccc3)cc2)cc1 the results were USP8 block 34*, USP7 inh 2, UCHL1 inh 3 and USP10 inh 12.
Screening COc1cc(OC)cc(-n2c(=O)c3sccc3n(CC(=O)Nc3ccc(C)cc3)c2=O)c1 returned USP8 block 2, USP7 inh 7, UCHL1 inh 2 and USP10 inh 16.
`N#Cc1c(-c2ccc(Cl)cc2)cc(-c2cccc(Br)c2)[nH]c1=O` gave USP8 block 52*, USP7 inh -123, UCHL1 inh 8 and USP10 inh 8.
`O=C(CN1CCN(S(=O)(=O)c2ccc3c(c2)OCCCO3)CC1)N1CCCc2ccccc21` gave USP8 block 0, USP7 inh 0, UCHL1 inh 2 and USP10 inh -2.
Screening Cc1cccc(O)c1C(=O)OC(C)c1cccc2nc3c(C(=O)O)cc4c(c3nc12)C(C)c1cccc2c1N4c1cccc(C(=O)O)c1N2 (configuration not stated) returned USP8 block 95*, USP7 inh 100*, UCHL1 inh 95* and USP10 inh 99*.
`CC(=O)Nc1ccc(NC(=O)C(C)Nc2ccc(Oc3ccccc3)cc2)cc1` (configuration not stated) gave USP8 block 61*, USP7 inh -3, UCHL1 inh 8 and USP10 inh 0.
`c1ccc(-c2cc3c(NCc4ccccn4)ncnc3s2)cc1` gave USP8 block 21, USP7 inh -4, UCHL1 inh 7 and USP10 inh 5.
`CCOC(=O)N1CCN(c2cc(-c3cccnc3)nc(-c3ccccn3)n2)CC1` gave USP8 block -58, USP7 inh 0, UCHL1 inh -1 and USP10 inh -1.
Screening COc1cc(OC)c(NC(=O)Cn2c(=O)n(-c3ccc(CC(=O)NCC4CCCO4)cc3)c(=O)c3ccccc32)cc1Cl (configuration not stated) returned USP8 block 0, USP7 inh 4, UCHL1 inh 4 and USP10 inh 0.
For Cc1ccccc1CNC(=O)C1CCCN(C(=O)c2cc(-c3cccnc3)n[nH]2)C1 (configuration not stated) the results were USP8 block 6, USP7 inh 2, UCHL1 inh 0 and USP10 inh 0.
Screening O=C(COc1ccc2ccccc2c1)Nc1cccc2ccccc12 returned USP8 block 36*, USP7 inh 9, UCHL1 inh 4 and USP10 inh 13.
Screening C1=CCC(CN(CCCn2ccnc2)Cc2cnc[nH]2)CC1 (configuration not stated) returned USP8 block 32*, USP7 inh -1, UCHL1 inh -2 and USP10 inh 0.
For CCCn1c(=O)n(CC(=O)c2ccccc2F)c2c(C(N)=O)nc(-c3ccco3)nc21 the results were USP8 block 59*, USP7 inh 7, UCHL1 inh 2 and USP10 inh -3.
For CCOC(=O)c1cc2c(ccn2C)n1CC(=O)N1CCN(c2ccccc2)CC1 the results were USP8 block -12, USP7 inh -6, UCHL1 inh -4 and USP10 inh -6.
